In the library only some 3.6% were active in any assay of this set; here they are far more common.
Pf apPOL inh – Pf-apPOL DNA polymerase inhibition | Recombinant Pf-apPOL, molecular beacon fluorescence, 1.5 h | inhibition, % at 10 µM | 0.25% of 210,000 active | AID 1794808
mHTT CaM bind – mHTT-calmodulin interaction abrogation; P42858; AlphaScreen His-mHTT/GST-CaM binding, luminescence; inhibition, % at 15 µM; 3.6% of 190,000 active;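 also: 0% = both proteins with DMSO and 100% = one protein alone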
An asterisk follows results filed as active. Rule as the data show it: active = inhibition above about 50%; inactive = the rest.

`COC[C@H]1CCCN1c1ccc2c(c1)O[C@H](COCc1ccccc1)CN([C@@H](C)c1ccccc1)S2(=O)=O` gave Pf apPOL inh 0 and mHTT CaM bind 1.
Screening O=C(NCCN1CCN(C(=O)NCc2cccs2)CC1)c1ccc2c(c1)OCO2 returned Pf apPOL inh -2 and mHTT CaM bind -5.
CCOC(=O)c1cccc(NC(=O)N2CC(CC)Oc3ccccc32)c1 (stereo unspecified) was read as Pf apPOL inh -3 and mHTT CaM bind -19.
Cc1cc(F)ccc1NC(=O)c1ccc2c(c1)Sc1ncccc1C(=O)N2C was read as Pf apPOL inh -4 and mHTT CaM bind -4.
Screening CCOc1cccc2c1OC(c1cc(OC)ccc1OC)N1N=C(c3ccco3)CC21 (stereo unspecified) returned Pf apPOL inh -20 and mHTT CaM bind 8.
Screening COCCNC(=O)c1ccc2nc(-c3ccco3)c(-c3ccco3)nc2c1 returned Pf apPOL inh 2 and mHTT CaM bind 59*.
`O=C1N=C(N2CCOCC2)S/C1=C\c1ccc(-c2ccccc2)o1` gave Pf apPOL inh -2 and mHTT CaM bind 80*.
O=C(NCCc1ccccc1)N1CCCC1c1nc(-c2ccccc2)no1 (stereo unspecified) was read as Pf apPOL inh 0 and mHTT CaM bind 1.
`CCOC(=O)C1=C(C)c2ccccc2OC1(CC)C(=O)OCC` (stereo unspecified) gave Pf apPOL inh -4 and mHTT CaM bind -50.
Screening Cc1cc(C)c(NC(=O)OCc2cccc3cccnc23)c(C)c1 returned Pf apPOL inh -9 and mHTT CaM bind 100*.
`CCOc1ccccc1NC(=O)C(=O)NCCc1ccsc1` gave Pf apPOL inh -10 and mHTT CaM bind -12.
For Cc1ccc(S(=O)(=O)N=Cc2ccc(F)cc2)cc1 the results were Pf apPOL inh 0 and mHTT CaM bind 23.
For Cn1cccc1CN1CCC(c2nc(-c3ccccc3)no2)C1 (stereo unspecified) the results were Pf apPOL inh 2 and mHTT CaM bind 50*.
CC(C)(C)C(=O)C=C1C(=O)Nc2ccc(Br)cc21 was read as Pf apPOL inh -1.
OC(CN1CCNCC1)Cn1c2ccccc2c2ccccc21 (stereo unspecified) was read as Pf apPOL inh 3 and mHTT CaM bind 1.
Screening CCCCC(=O)Nc1ccc(C(=O)O)cc1NC(=O)CCCC returned Pf apPOL inh -1 and mHTT CaM bind -6.
CC(C)c1nc(CN2CCN(c3cccc(Cl)c3)CC2)cc(=O)[nH]1 was read as Pf apPOL inh -1 and mHTT CaM bind 7.
`Cc1nc(C(=O)NCCc2ccncc2)c(C)n1C1CCN(S(C)(=O)=O)CC1` gave Pf apPOL inh -6 and mHTT CaM bind 11.
Screening CC(=O)C1=C(O)C(=O)N(CCc2ccccc2)C1c1ccc([N+](=O)[O-])cc1 (stereo unspecified) returned Pf apPOL inh -1 and mHTT CaM bind 8.
Screening S=c1sc2c(Cl)ncnc2n1-c1ccccc1 returned mHTT CaM bind 83*.
For Cn1ncc(N2CCCC(C(=O)NCCCN3CCCC3=O)C2)cc1=O (stereo unspecified) the results were Pf apPOL inh -3 and mHTT CaM bind 100*.
`Cc1nc(-c2nnc(NC(=O)Cn3c(=O)oc4ccccc43)o2)cs1` gave Pf apPOL inh 4 and mHTT CaM bind 98*.
`CC(=O)c1cccc(Nc2nc(-c3ccccn3)cs2)c1` gave Pf apPOL inh -11 and mHTT CaM bind 86*.
Screening Fc1ccc(NC(=S)Nc2ccc(Br)cc2)c(F)c1 returned mHTT CaM bind -9.
CCN(C)C(=O)C1CN(C(=O)c2ccc(Cl)cc2)CC1c1ccc(C)cc1 (stereo unspecified) was read as Pf apPOL inh 0 and mHTT CaM bind 16.
Screening O=C1Nc2ccc(Br)cc2/C1=C/c1ccc(Cl)cc1 returned Pf apPOL inh -6 and mHTT CaM bind 26.
Screening CC1CCC(NC(=O)C2c3ccccc3C(=O)N2Cc2ccc(F)cc2)CC1 (stereo unspecified) returned Pf apPOL inh -6 and mHTT CaM bind 52*.
COc1ccc2nsnc2c1 was read as Pf apPOL inh -2.
Cc1ccccc1C(=O)N1CCc2c(c(C(=O)NCc3ccccc3)nn2C)C1 was read as Pf apPOL inh -16 and mHTT CaM bind 11.
`Cn1cnc([N+](=O)[O-])c1Sc1nc2ccccc2[nH]1` gave Pf apPOL inh 0 and mHTT CaM bind 2.
For COc1ccc(C=C2Oc3c(ccc4c3CN(Cc3ccco3)CO4)C2=O)c(OC)c1 the results were Pf apPOL inh -17 and mHTT CaM bind 68*.
Cc1cc2c(cc(C(=O)NCc3ccccn3)n2CC(C)C)s1 was read as Pf apPOL inh -13 and mHTT CaM bind 70*.
CN1C(=O)CC(C(=O)Nc2ccc(F)cc2)SC1=Nc1cccc(F)c1 (stereo unspecified) was read as Pf apPOL inh 4 and mHTT CaM bind 0.
Screening S=C(NCC1CCCCC1)O[C@H]1CCC12CCC(c1ccccc1)CC2 (stereo partly specified) returned Pf apPOL inh -4 and mHTT CaM bind -1.
Cc1c(C2=N/C(=C/c3ccccc3[N+](=O)[O-])C(=O)O2)cccc1[N+](=O)[O-] was read as Pf apPOL inh 4 and mHTT CaM bind 3.
`COc1ccc(CNC(=O)c2c(C)oc3ccn(C)c(=O)c23)cc1` gave Pf apPOL inh 4 and mHTT CaM bind 20.
For CCC(=O)Nc1c(-c2cccc(OC)c2)n[nH]c1CC the results were Pf apPOL inh 70* and mHTT CaM bind 91*.
COc1ccccc1C1(CNC(=O)C(=O)NCc2ccc(F)cc2)CCOCC1 was read as Pf apPOL inh -3 and mHTT CaM bind -17.
`OC(COCc1ccccc1)Cn1cnc2ccccc21` (stereo unspecified) gave Pf apPOL inh 3 and mHTT CaM bind -9.
For Cc1ccc(-c2nc(-c3ccc(-n4cccn4)nc3)no2)c(C)c1 the results were Pf apPOL inh -2 and mHTT CaM bind -2.
For COc1ccc(Nc2cc(N3CCOCC3)c3noc4c3c2C(=O)c2ccccc2-4)cc1 the results were Pf apPOL inh 1 and mHTT CaM bind 43.
`Cc1nc(C)c(C(=O)NCc2ccc3c(c2)ncn3C(C)C)s1` gave Pf apPOL inh -3 and mHTT CaM bind 11.
CC1CN(C2=NC(=O)/C(=C/c3cn[nH]c3-c3ccccc3)S2)CC(C)O1 (stereo unspecified) was read as Pf apPOL inh 66* and mHTT CaM bind 3.
